{"source": "PubChem BioAssay (NCATS)", "note": "Results filed as inconclusive are left out. A call without a number means that no potency is given here. The source made the active and inactive calls. Calls follow the shape of the full dose curve.", "data": [{"assay": "Primary qHTS for Vero E6 cytotoxicity: counterscreen for inhibitors of SARS-S pseudo-typed particle cell entry (AID 1479150)", "conditions": "cell viability; series mostly up to 57.1 µM", "values": [{"smiles": "N#CC[C@H](C1CCCC1)n1cc(-c2ncnc3[nH]ccc23)cn1", "Potency": "inactive"}, {"smiles": "O=C(c1cc(Cc2n[nH]c(=O)c3ccccc23)ccc1F)N1CCN(C(=O)C2CC2)CC1", "Potency": "inactive"}, {"smiles": "COc1cc2nccc(Oc3ccc(NC(=O)C4(C(=O)Nc5ccc(F)cc5)CC4)cc3)c2cc1OC", "Potency": "inactive"}, {"smiles": "COc1cc2c(cc1OC)CC(=O)N(CCCN(C)C[C@H]1Cc3cc(OC)c(OC)cc31)CC2", "Potency": "inactive"}, {"smiles": "Clc1ccccc1CN1CCc2sccc2C1", "Potency": "inactive"}, {"smiles": "CCOc1cc2ncc(C#N)c(Nc3ccc(OCc4ccccn4)c(Cl)c3)c2cc1NC(=O)/C=C/CN(C)C", "activity change, negative = cytotoxicity": "-35.9% [at 11.4 µM] (inactive)"}, {"smiles": "Cc1cn(-c2cc(NC(=O)c3ccc(C)c(Nc4nccc(-c5cccnc5)n4)c3)cc(C(F)(F)F)c2)cn1", "Potency": "inactive"}, {"smiles": "CC[C@H](Nc1ncnc2nc[nH]c12)c1nc2cccc(F)c2c(=O)n1-c1ccccc1", "Potency": "inactive"}, {"smiles": "Cc1cc(C(=O)NNCc2ccccc2)no1", "Potency": "inactive"}, {"smiles": "CC1=C(C/C=C(\\C)CCC[C@H](C)CCC[C@H](C)CCCC(C)C)C(=O)c2ccccc2C1=O", "Potency": "inactive"}, {"smiles": "CCCS(=O)(=O)Nc1ccc(F)c(C(=O)c2c[nH]c3ncc(-c4ccc(Cl)cc4)cc23)c1F", "Potency": "inactive"}, {"smiles": "C[C@@H]1CCN(C(=O)CC#N)C[C@@H]1N(C)c1ncnc2[nH]ccc12", "Potency": "inactive"}, {"smiles": "CC(C)CCCC(C)CCCC(C)CCCCC(C)CCCC(C)CCCC(C)C", "note": "(centres undefined)", "Potency": "inactive"}]}, {"assay": "Confirmatory qHTS for VERO E6 Cytotoxicity Assay: Counterscreen for SARS-CoV-2 CPE Assay (AID 1508605); also: nearly all actives have a fitted effect of over 60% in size; also: potency is read from the fitted curve at half-maximal effect", "conditions": "cell viability luminescence; series mostly up to 20 µM", "values": [{"smiles": "CCCCCCCc1ccc(CCc2cccc(O)c2C(=O)O)cc1", "Potency": "inactive"}, {"smiles": "COc1cccc2c1CCCC2CCCN1CCN(C2CCCCC2)CC1", "note": "(centres undefined)", "Potency": "inactive"}, {"smiles": "O=C(c1ccc(Nc2nccc(-c3cc4ccccc4s3)n2)cc1)N1CCC(N2CCCC2)CC1", "Potency": "10 µM (active)"}, {"smiles": "COc1c(C)cnc(Cn2cnc3c(Cl)nc(N)nc32)c1C", "Potency": "inactive"}, {"smiles": "CCN(CC)CCCCNc1nc2cc(Cl)c(Cl)cc2nc1-c1ccc(-c2cccs2)s1", "Potency": "10 µM (active)"}, {"smiles": "Nc1ccc(C(=O)c2cc3c(ccc4ccccc43)[nH]2)cc1", "Potency": "14.1 µM (active)"}, {"smiles": "CN(C)c1ccc(C2Nc3ccc4ccccc4c3C3=C2C(=O)CC(C)(C)C3)cc1Br", "note": "(centres undefined)", "Potency": "inactive"}]}, {"assay": "Confirmatory qHTS for activators (rescue) of SARS-CoV-2 Cytopathic Effect (CPE) (AID 1508606); also: nearly all actives have a fitted effect of over 70% in size; also: potency is read from the fitted curve at half-maximal effect", "conditions": "Vero E6 SARS-CoV-2 CPE rescue, viability luminescence; series mostly up to 20 µM", "values": [{"smiles": "COc1cccc2c1CCCC2CCCN1CCN(C2CCCCC2)CC1", "note": "(centres undefined)", "Potency": "11.2 µM (active)"}, {"smiles": "O=C(c1ccc(Nc2nccc(-c3cc4ccccc4s3)n2)cc1)N1CCC(N2CCCC2)CC1", "Potency": "3.55 µM (active)"}, {"smiles": "S=C(NCc1ccc2c(c1)OCO2)N1CCN(c2ncnc3c2oc2ccccc23)CC1", "Potency": "3.55 µM (active)"}, {"smiles": "CN(C)c1ccc(C2Nc3ccc4ccccc4c3C3=C2C(=O)CC(C)(C)C3)cc1Br", "note": "(centres undefined)", "Potency": "inactive"}]}]}
